Compounds with a hit are over-represented: about 1.5% of the library has one in this group of screens.
CCHF vOTU inh-1 – CCHFV vOTU protease inhibition | inhibition, % at 11.5 µM | Pep-AMC fluorescence | hit rate 0.55% among 370,000; note: 0% = vehicle wells with enzyme and 100% = no enzyme wells
TcdB inh – TcdB glycohydrolase inhibition | AID 652162 | hit rate 0.24% among 350,000 | TcdB glycohydrolase enzymatic assay, plate reader | inhibition, % at 9.99 µM; in the data active = inhibition above about 10%
SSB-PriA inh – K. pneumoniae PriA-SSBct interaction inhibition; AlphaScreen SSBct-PriA binding, biotinylated peptide; inhibition, % at 33 µM; hit rate 0.6% among 430,000; AID 1272365; in the data active = inhibition mostly above about 37%, no sharp cut-off; inactive = mostly below about 20%;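 note: plate controls were negative control peptide for no effect and reference peptide for full effect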
PrPC surface inh – cell surface PrPC inhibition, primary TR-FRET screen | P04156 | TR-FRET read-out | inhibition, % at 13.8 µM | hit rate 0.43% among 370,000 | AID 720596; in the data active = inhibition above about 24%; note: 0% = median of the test wells and 100% = reference compound wells
BH1578 lux ind – quorum light induction in luxS cqsA deficient V. cholerae; activation, % at 18.7 µM; hit rate 0.16% among 350,000; V. cholerae BH1578 lux reporter, luminescence, 6 h; AID 588436; in the data active = activation mostly above about 9.7%, no sharp cut-off
DUSP3 inh – blocks human VHR1 dual specificity phosphatase; inhibition, % at 13.3 µM; P51452; recombinant VHR phosphatase, pNPP absorbance; hit rate 0.52% among 290,000; in the data active = inhibition above about 50%
CCHF vOTU inh-2 – CCHFV vOTU protease inhibition, confirmation | shares compounds with CCHF vOTU inh-1 | Recombinant CCHFV vOTU, Pep-AMC fluorescence | inhibition, % at 11.5 µM | hit rate 17% among 1,900 | AID 686976
* = called active by the depositor; i = inactive; · = no result given. Cut-off read from the data, not from the text of the source, unless noted: active = inhibition above about 30%; inactive = the rest.

SMILES	CCHF vOTU inh-1	TcdB inh	SSB-PriA inh	PrPC surface inh	BH1578 lux ind	DUSP3 inh	CCHF vOTU inh-2
COc1cccc(C(=O)N2CCC(COc3nc4ccccc4s3)CC2)c1OC	·	·	-1	·	·	·	·
CCOc1ccc(C(=O)NCCS(=O)(=O)N2CCN(S(C)(=O)=O)CC2)cc1OCC	·	·	-9	·	·	·	·
CCOC(=O)C1=C(COC(=O)c2ccc([N+](=O)[O-])s2)NC(=O)NC1C (centres undefined)	100*	-2	1	-41	-4	·	76*
COC(=O)[C@@]12C[C@@H](CC(=O)NCc3ccc(C)o3)C(=O)N(CCc3ccc(OC)c(OC)c3)C1=CCC(C)(C)C2	36*	1	·	-2	·	·	-4
COc1ccc(C)c2sc(N(CCN3CCOCC3)C(=O)C3Oc4ccccc4OC3C)nc12 (centres undefined)	·	·	-27	·	·	·	·
O=C(NCc1nnc2c3ccccc3c(-c3ccccc3)nn12)c1ccccc1Cl	-3	0	-11	-5	i	2	·
Cc1nc(-c2ccccc2NC(=O)c2cc3ccccc3s2)cs1	·	·	-2	·	·	·	·
CC1CCc2sc(C(=O)N(C)CC(=O)Nc3cccc(F)c3)cc2C1 (centres undefined)	30*	-1	-8	7	0	12	-5
COc1ccc(CN2C=C3C(=O)C(C)(OC(=O)C4CCCC4)C(=O)C=C3C=C2c2ccsc2)cc1 (centres undefined)	9	0	0	-14	i	15	·
CCOc1ccc(C2C(=C(O)c3ccc4c(c3)OCCO4)C(=O)C(=O)N2CCN2CCOCC2)cc1OCC (centres undefined)	·	·	4	·	·	·	·
N#Cc1c(N)n(-c2ccccc2N)c2nc3ccccc3nc12	65*	0	-9	-9	0	-8	65*
CC1CCc2c(sc(NC(=O)c3ccco3)c2C(=O)O)C1 (centres undefined)	32*	-11	-5	0	0	10	0
Cc1cccc(CN2C(=O)c3ccccc3Sc3ccc(C(=O)O)cc32)c1	0	2	-10	-3	1	18	·
Cc1nc(N2CCOCC2)nc(N2CCCCC2)c1[N+](=O)[O-]	44*	·	11	4	0	-4	-9
Cc1sc2nc(SCc3nnc(-c4cccs4)o3)n(C3CCCC3)c(=O)c2c1C	31*	·	-4	-1	0	30	-2
CN1CCCc2cc(CCNC(=O)C(=O)Nc3ccon3)ccc21	·	·	13	·	·	·	·
O=C1C(Cl)=C(NCc2ccco2)C(=O)c2ccccc21	107*	0	12	-19	·	·	81*
Cc1onc(-c2ccccc2Cl)c1C(=O)NCCn1ncccc1=O	·	·	-7	·	·	·	·
O=S(=O)(c1ccc2nc(-c3ccco3)c(-c3ccco3)nc2c1)N1CCOCC1	73*	·	-6	-10	i	3	40*
CCc1nnc(N/N=C\c2ccc(OC(C)=O)c(OC)c2)n1N	66*	0	·	-8	-1	-6	-6
Cc1nccn1CC1CCc2c(c3ccccc3n2C)C1=O (centres undefined)	-8	1	5	-7	0	10	·
Cc1[nH]c2ccccc2c1/C=N/Nc1nncn1N	113*	0	·	5	0	24	-1
COc1ccc(-n2nnnc2SCC(=O)c2cccc(OC)c2)cc1	31*	-4	1	7	-1	0	-13
Cc1cccc(N/N=C(\C#N)c2nc(-c3cc4ccccc4oc3=O)cs2)c1	·	·	-3	·	·	·	·
CN(C)c1ccc(N/C=C/C(=O)c2ccco2)cc1	68*	·	-3	-16	i	-6	-2
SMILES	CCHF vOTU inh-1	TcdB inh	SSB-PriA inh	PrPC surface inh	BH1578 lux ind	DUSP3 inh	CCHF vOTU inh-2
O=C1CCN(CC2CCCCC2)C=C1C(=O)c1ccccc1	32*	1	-18	5	i	·	-13
Cc1ccc(-c2nnc(SCC(=O)N3CCCC3)o2)cc1	-4	·	-7	3	i	-2	·
O=S(=O)(Nc1ccc(Cl)c(C(F)(F)F)c1)c1cnc[nH]1	32*	·	-12	9	0	-11	-15
CCOc1ccc2noc3c2c1C(=O)c1ccccc1-3	87*	·	0	-39	-3	7	37*
COc1ccccc1C(=O)Nc1ccc(NC(=O)C2CCCCC2)nc1	39*	0	3	9	-1	21	-21
Cc1ccc(S(=O)(=O)Nc2ccccc2C(=O)Nc2sc3c(c2C#N)CCC3)cc1	·	·	2	·	·	·	·
CSc1ccccc1NC(=O)CN(C)C(=O)COc1cccc2cccnc12	33*	-1	18	-4	0	·	-9
Cc1ccc2c(c1)C(c1ccncc1)=NNC(c1ccccc1)=N2	-7	-1	-15	-2	-1	12	·
COc1ccc(C(=O)NCCS(=O)(=O)N2CCCCCC2)cc1	-4	0	-7	2	-5	·	·
COc1ccc(NS(=O)(=O)c2cccc(C(=O)N3CCN(C/C=C/c4ccccc4)CC3)c2)cc1	30*	-11	·	10	i	·	-11
Fc1cccc(CNc2ncnc3ccc(-c4ccc5c(c4)OCO5)cc23)c1	30*	-3	-7	-4	-1	·	-13
COc1ccc(C2=NOC(C(=O)N3CCN(C(=O)c4ccco4)CC3)C2)cc1OC (centres undefined)	3	2	-4	2	i	5	·
CCC(C)Sc1nnc(NC(=O)CCCl)s1 (centres undefined)	·	·	-11	·	·	·	·
N#CCCN(C(=O)COC(=O)CCc1c[nH]c2ccccc12)c1ccccc1	36*	0	1	3	5	·	-10
CS(=O)(=O)c1ccc(C(=O)NNC(=O)c2cc(-c3ccccc3)n[nH]2)cc1	6	-1	-5	0	i	·	·
COc1ccc(CCNC(=O)NCC[C@H](O)C2CCOCC2)cc1	·	·	-12	·	·	·	·
O=C(CS(=O)(=O)c1ccc(Cl)s1)Nc1ccc2c(c1)OCCO2	·	·	-7	·	·	·	·
Cc1ccc(OCCC(=O)Nc2ccc3c(c2)OCO3)cc1	11	3	-2	2	-1	·	·
O=S1(=O)NC2c3ccccc3CC2O1 (centres undefined)	37*	-11	-14	3	-1	13	-5
COC(=O)[C@]12C[C@H](CC(=O)NCc3cccc(C(F)(F)F)c3)C(=O)N(CCC3=CCCCC3)C1=C[C@H](C(C)C)O[C@@H]2C1CC1	33*	·	·	12	·	·	7
COc1ccc(C(O)c2nc(-c3ccc4ccccc4c3)cs2)cc1 (centres undefined)	39*	1	·	12	-1	·	-21
O=C(Nc1ccccc1F)NC1CCCC(O)C1 (centres undefined)	·	·	-10	·	·	·	·
O=C(NCCCc1ccccc1)Nc1ccc(-n2ccnc2)nc1	·	·	6	·	·	·	·
O=C(NN=Cc1cccc([N+](=O)[O-])c1)c1cccc2cc[nH]c12	·	·	-13	·	·	·	·
O=C(O)CSc1cc(NS(=O)(=O)c2ccc(Cl)cc2)c2ccccc2c1O	104*	-1	-2	-16	i	41	95*
O=C1Cc2ccccc2C(=O)N1	116*	-1	·	-6	·	·	94*
CCCNC(=O)c1cc(C2CCCCN2S(=O)(=O)c2cccc3cccnc23)on1 (centres undefined)	-1	3	·	-7	-1	·	·
